The full ranking holds about 16,000 sequences; the median of “rpm ratio (pull-down/input)” is about 0.94, and the highest 2% start at about 1.7. For the sample, the highest values were picked, then their nearest neighbours and some sequences at random.

In the assay the target is T1, MBP-FoxP1dN (Mus musculus, UniProt P58462 326-579).
T1 sequence: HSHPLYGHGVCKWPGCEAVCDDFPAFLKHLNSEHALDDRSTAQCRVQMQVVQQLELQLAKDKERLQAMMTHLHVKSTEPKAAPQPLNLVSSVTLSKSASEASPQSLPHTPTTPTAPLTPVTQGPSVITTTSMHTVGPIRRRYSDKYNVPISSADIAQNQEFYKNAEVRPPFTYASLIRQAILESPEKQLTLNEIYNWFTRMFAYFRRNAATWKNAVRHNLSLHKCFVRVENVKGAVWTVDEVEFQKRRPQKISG
The assay can be described thus: PD-seq (MBP pull-down with sequencing); 20 mM Tris-HCl pH 7.5, 100 mM NaCl, 1.5 mM MgCl2, 0.4 uM protein, 0.1 uM dsDNA library, 30 min, room temperature, amylose pull-down; high values mean tight binding. The note with it: protein: recombinant; tags: His6-MBP; chain copies: 2; dsDNA, one strand shown. The procedure, abridged: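 E. coli-expressed mouse FoxP3 or FoxP1 fragment, N-terminus removed and tagged with His6-MBP, was used at 0.4 µM against 0.1 µM of a Klenow-filled degenerate double-stranded DNA library. After 30 min at room temperature in Tris pH 7.5 buffer with NaCl and MgCl2, complexes were pulled down on amylose resin and washed three times. Binding is pull-down over input reads-per-million enrichment from pooled replicates of the proteinase K-released, PCR-barcoded, Illumina-sequenced DNA.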
In the case of “GATGATTGTTCTCCCAGCTGATGAATTAGACATATCGAGTAAACAAATTTTCCTAATCTTTCTGTTCAAGCGCCATCTAC”, the binding signal is 1.06 RPM ratio (pull-down/input).

With “GATGATTGTTCTCCCAGCTGATGAATTGACAGTTTCGAGTAAACAAATTTTCCTAATCTTTCTGTTCAAGCGCCATCTAC”, the binding signal is 1.26 RPM ratio (pull-down/input).

For “GATGATTGTTCTCCCAGCTGATGAATTGCTATTGTCGAGTAAACAAATTTTCCTAATCTTTCTGTTCAAGCGCCATCTAC”, the binding signal is 2.28 RPM ratio (pull-down/input).

For the sequence “GATGATTGTTCTCCCAGCTGATGAATTATATTCCTCGAGTAAACAAATTTTCCTAATCTTTCTGTTCAAGCGCCATCTAC”, the binding signal was 0.968 RPM ratio (pull-down/input).

Turning to “GATGATTGTTCTCCCAGCTGATGAATTTTTGCATTCGAGTAAACAAATTTTCCTAATCTTTCTGTTCAAGCGCCATCTAC”, the binding signal is 1.48 RPM ratio (pull-down/input).

Turning to “GATGATTGTTCTCCCAGCTGATGAATTGATGTTATCGAGTAAACAAATTTTCCTAATCTTTCTGTTCAAGCGCCATCTAC”, the binding signal is 2.17 RPM ratio (pull-down/input).

With “GATGATTGTTCTCCCAGCTGATGAATTTATATTATCGAGTAAACAAATTTTCCTAATCTTTCTGTTCAAGCGCCATCTAC”, the binding signal is 2.04 RPM ratio (pull-down/input).

For the sequence “GATGATTGTTCTCCCAGCTGATGAATTAATGATGTCGAGTAAACAAATTTTCCTAATCTTTCTGTTCAAGCGCCATCTAC”, the binding signal was 1.2 RPM ratio (pull-down/input).

Take “GATGATTGTTCTCCCAGCTGATGAATTATATATATCGAGTAAACAAATTTTCCTAATCTTTCTGTTCAAGCGCCATCTAC”: the binding signal is 1.16 RPM ratio (pull-down/input).

Regarding “GATGATTGTTCTCCCAGCTGATGAATTATTTCAATCGAGTAAACAAATTTTCCTAATCTTTCTGTTCAAGCGCCATCTAC”, the binding signal was 1.11 RPM ratio (pull-down/input).

“GATGATTGTTCTCCCAGCTGATGAATTGATTGTATCGAGTAAACAAATTTTCCTAATCTTTCTGTTCAAGCGCCATCTAC”: the binding signal was 1.54 RPM ratio (pull-down/input).

Take “GATGATTGTTCTCCCAGCTGATGAATTGCACACATCGAGTAAACAAATTTTCCTAATCTTTCTGTTCAAGCGCCATCTAC”: the binding signal is 1.31 RPM ratio (pull-down/input).

As to “GATGATTGTTCTCCCAGCTGATGAATTTTTGCTGTCGAGTAAACAAATTTTCCTAATCTTTCTGTTCAAGCGCCATCTAC”, the binding signal is 1.59 RPM ratio (pull-down/input).

Regarding “GATGATTGTTCTCCCAGCTGATGAATTTTACTGGTCGAGTAAACAAATTTTCCTAATCTTTCTGTTCAAGCGCCATCTAC”, the binding signal is 0.796 RPM ratio (pull-down/input).

As for “GATGATTGTTCTCCCAGCTGATGAATTCTTATTATCGAGTAAACAAATTTTCCTAATCTTTCTGTTCAAGCGCCATCTAC”, the binding signal was 1.6 RPM ratio (pull-down/input).

As to “GATGATTGTTCTCCCAGCTGATGAATTAAAAAGTTCGAGTAAACAAATTTTCCTAATCTTTCTGTTCAAGCGCCATCTAC”, the binding signal is 0.935 RPM ratio (pull-down/input).

With “GATGATTGTTCTCCCAGCTGATGAATTTGTTGTGTCGAGTAAACAAATTTTCCTAATCTTTCTGTTCAAGCGCCATCTAC”, the binding signal is 2.48 RPM ratio (pull-down/input).

Take “GATGATTGTTCTCCCAGCTGATGAATTGCATCTTTCGAGTAAACAAATTTTCCTAATCTTTCTGTTCAAGCGCCATCTAC”: the binding signal was 1.83 RPM ratio (pull-down/input).

For “GATGATTGTTCTCCCAGCTGATGAATTCCGACACTCGAGTAAACAAATTTTCCTAATCTTTCTGTTCAAGCGCCATCTAC”, the binding signal is 0.88 RPM ratio (pull-down/input).

For “GATGATTGTTCTCCCAGCTGATGAATTGCTCGACTCGAGTAAACAAATTTTCCTAATCTTTCTGTTCAAGCGCCATCTAC”, the binding signal is 0.946 RPM ratio (pull-down/input).

As for “GATGATTGTTCTCCCAGCTGATGAATTGCCGTCGTCGAGTAAACAAATTTTCCTAATCTTTCTGTTCAAGCGCCATCTAC”, the binding signal is 0.968 RPM ratio (pull-down/input).

For the sequence “GATGATTGTTCTCCCAGCTGATGAATTTTGTATGTCGAGTAAACAAATTTTCCTAATCTTTCTGTTCAAGCGCCATCTAC”, the binding signal is 1.54 RPM ratio (pull-down/input).

On to “GATGATTGTTCTCCCAGCTGATGAATTTAGTATTTCGAGTAAACAAATTTTCCTAATCTTTCTGTTCAAGCGCCATCTAC”, for which the binding signal is 1.24 RPM ratio (pull-down/input).

Regarding “GATGATTGTTCTCCCAGCTGATGAATTTCAGCTGTCGAGTAAACAAATTTTCCTAATCTTTCTGTTCAAGCGCCATCTAC”, the binding signal was 0.889 RPM ratio (pull-down/input).

In the case of “GATGATTGTTCTCCCAGCTGATGAATTCCAGGCTTCGAGTAAACAAATTTTCCTAATCTTTCTGTTCAAGCGCCATCTAC”, the binding signal was 0.758 RPM ratio (pull-down/input).

For “GATGATTGTTCTCCCAGCTGATGAATTAACAGACTCGAGTAAACAAATTTTCCTAATCTTTCTGTTCAAGCGCCATCTAC”, the binding signal was 0.866 RPM ratio (pull-down/input).

As to “GATGATTGTTCTCCCAGCTGATGAATTGTAATACTCGAGTAAACAAATTTTCCTAATCTTTCTGTTCAAGCGCCATCTAC”, the binding signal was 1.04 RPM ratio (pull-down/input).

With “GATGATTGTTCTCCCAGCTGATGAATTATAATTATCGAGTAAACAAATTTTCCTAATCTTTCTGTTCAAGCGCCATCTAC”, the binding signal was 1.37 RPM ratio (pull-down/input).

Take “GATGATTGTTCTCCCAGCTGATGAATTTCGAGTTTCGAGTAAACAAATTTTCCTAATCTTTCTGTTCAAGCGCCATCTAC”: the binding signal was 0.851 RPM ratio (pull-down/input).

For “GATGATTGTTCTCCCAGCTGATGAATTTTATGTCTCGAGTAAACAAATTTTCCTAATCTTTCTGTTCAAGCGCCATCTAC”, the binding signal was 0.899 RPM ratio (pull-down/input).

“GATGATTGTTCTCCCAGCTGATGAATTTTCTATTTCGAGTAAACAAATTTTCCTAATCTTTCTGTTCAAGCGCCATCTAC”: the binding signal is 0.975 RPM ratio (pull-down/input).

As for “GATGATTGTTCTCCCAGCTGATGAATTATCGTTATCGAGTAAACAAATTTTCCTAATCTTTCTGTTCAAGCGCCATCTAC”, the binding signal is 1.11 RPM ratio (pull-down/input).

With “GATGATTGTTCTCCCAGCTGATGAATTGTTGCTGTCGAGTAAACAAATTTTCCTAATCTTTCTGTTCAAGCGCCATCTAC”, the binding signal was 2 RPM ratio (pull-down/input).

“GATGATTGTTCTCCCAGCTGATGAATTTGGTATTTCGAGTAAACAAATTTTCCTAATCTTTCTGTTCAAGCGCCATCTAC”: the binding signal is 1.07 RPM ratio (pull-down/input).

As for “GATGATTGTTCTCCCAGCTGATGAATTGGTGCCATCGAGTAAACAAATTTTCCTAATCTTTCTGTTCAAGCGCCATCTAC”, the binding signal was 0.972 RPM ratio (pull-down/input).

Regarding “GATGATTGTTCTCCCAGCTGATGAATTGTTTAGGTCGAGTAAACAAATTTTCCTAATCTTTCTGTTCAAGCGCCATCTAC”, the binding signal is 1.93 RPM ratio (pull-down/input).

In the case of “GATGATTGTTCTCCCAGCTGATGAATTTGACACATCGAGTAAACAAATTTTCCTAATCTTTCTGTTCAAGCGCCATCTAC”, the binding signal was 0.966 RPM ratio (pull-down/input).

Consider “GATGATTGTTCTCCCAGCTGATGAATTGTCACCATCGAGTAAACAAATTTTCCTAATCTTTCTGTTCAAGCGCCATCTAC”, for which the binding signal was 1.13 RPM ratio (pull-down/input).

Consider “GATGATTGTTCTCCCAGCTGATGAATTATGTGTATCGAGTAAACAAATTTTCCTAATCTTTCTGTTCAAGCGCCATCTAC”, for which the binding signal is 1.92 RPM ratio (pull-down/input).

As for “GATGATTGTTCTCCCAGCTGATGAATTCGCGTATTCGAGTAAACAAATTTTCCTAATCTTTCTGTTCAAGCGCCATCTAC”, the binding signal was 0.979 RPM ratio (pull-down/input).

“GATGATTGTTCTCCCAGCTGATGAATTGTATTTTTCGAGTAAACAAATTTTCCTAATCTTTCTGTTCAAGCGCCATCTAC”: the binding signal was 1.8 RPM ratio (pull-down/input).

As for “GATGATTGTTCTCCCAGCTGATGAATTATGTTATTCGAGTAAACAAATTTTCCTAATCTTTCTGTTCAAGCGCCATCTAC”, the binding signal is 2.18 RPM ratio (pull-down/input).

For the sequence “GATGATTGTTCTCCCAGCTGATGAATTTCTAGTTTCGAGTAAACAAATTTTCCTAATCTTTCTGTTCAAGCGCCATCTAC”, the binding signal was 0.858 RPM ratio (pull-down/input).

As to “GATGATTGTTCTCCCAGCTGATGAATTCCCCAGGTCGAGTAAACAAATTTTCCTAATCTTTCTGTTCAAGCGCCATCTAC”, the binding signal was 0.743 RPM ratio (pull-down/input).

As for “GATGATTGTTCTCCCAGCTGATGAATTAATGTAGTCGAGTAAACAAATTTTCCTAATCTTTCTGTTCAAGCGCCATCTAC”, the binding signal was 1.24 RPM ratio (pull-down/input).
